Bioassay records: PubChem, National Center for Advancing Translational Sciences (NCATS)
Many of the other results were omitted from the sample, so hits are more common in it than they were.
FBPA Giardia inh: inhibitors of Giardia lamblia fructose-1,6-bisphosphate aldolase. A8B2U2. purified Giardia FBPA. Potency, µM (doses to about 59.6 µM), usual class: inhibitors. 290,000 compounds, 0.71% hits. AID 2451; note: nearly all actives have a fitted effect of over 55% in size
Target sequence (A8B2U2 whole entry, looked up): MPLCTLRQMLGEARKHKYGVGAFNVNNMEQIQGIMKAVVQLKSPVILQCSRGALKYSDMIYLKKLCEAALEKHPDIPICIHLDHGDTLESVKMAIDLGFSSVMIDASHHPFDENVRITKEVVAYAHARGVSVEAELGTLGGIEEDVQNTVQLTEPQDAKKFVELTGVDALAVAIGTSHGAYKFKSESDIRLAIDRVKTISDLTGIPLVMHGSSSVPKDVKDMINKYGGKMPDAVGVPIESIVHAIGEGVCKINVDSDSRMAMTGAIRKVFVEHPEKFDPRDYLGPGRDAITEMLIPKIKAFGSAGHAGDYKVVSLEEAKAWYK
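40 nM FBPA preincubated 10 min at RT with compound (up to 57.5 uM final), then substrate plus GAPDH/TPI/NAD/arsenate coupling and diaphorase/resazurin added. Fluorescence read after 20 min at RT, 525/598 nm.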
LmPK inh: blocks Leishmania mexicana pyruvate kinase activity; Q27686; purified LmPK, Kinase-Glo ATP luminescence, 1 h; Potency, µM (top dose mostly 57.5 µM), hits mostly inhibitors; 290,000 compounds, 0.37% hits; AID 1721
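Purified LmPK (0.1 nM) converted ADP (0.1 mM) to ATP with PEP (0.5 mM) in imidazole buffer pH 7.2 with KCl and MgCl2, 1 h at room temperature. ATP was read by Kinase-Glo luminescence; data normalized to uninhibited and no-enzyme controls.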
Shiga toxin inh: Shiga toxin inhibition. Vero cells, Shiga toxin protein synthesis inhibition reporter. inhibition, % at 38.7 µM. 290,000 compounds, 9.2% hits. AID 2315; in the data active = inhibition mostly above about 28%, no sharp cut-off; inactive = mostly below about 43%
CHX counter: affects cycloheximide protein synthesis inhibition readout, counter-screen; cell reporter, cycloheximide protein synthesis inhibition counterscreen; max response, %; 300,000 compounds, 12% hits; in the data active = max response mostly above about 13%, no sharp cut-off; inactive = mostly below about 14%; note: read at 38.3 µM for the half of the compounds with a filed dose
Tb PYK inh: inhibitors of Trypanosoma brucei pyruvate kinase; Q57TT1; TbPYK enzyme, Kinase-Glo Plus ATP luminescence, 45 min; Potency, µM (highest dose often 76.8 µM), hits mostly inhibitors; 410,000 compounds, 0.12% hits; note: nearly all actives have a fitted effect of over 50% in size
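Quantitative HTS: titrated library compounds versus trypanosomal pyruvate kinase in TEA buffer (pH 7.2) containing KCl, MgCl2, BSA and Tween-20. Reactions were initiated with ADP, 130 uM final. Kinase-Glo Plus luminescence was read after 45 min at RT.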
Sm TGR block: inhibitors of Schistosoma mansoni thioredoxin glutathione reductase. Q962Y6. purified TGR, DTNB reduction, TNB absorbance 405 nm. Potency, µM (titrated, usually from 114 µM), actives largely listed as inhibitors. 360,000 compounds, 3% hits; note: nearly all actives have a fitted effect of over 60% in size
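TGR 20 nM + NADPH 100 uM (dispensed conc.), cpd preinc 15 min RT; start with NADPH (500 uM addition) then DTNB (15 mM addition). Kinetic TNB absorbance, 405 nm filter. Four-parameter Hill fit across titration.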
A number is an active result. Unless noted, calls come from the whole dose curve; as a rule, active = well fitted curve in the direction sought with a large enough effect; inconclusive = small, poorly fitted or top-dose-only effect, or another doubt; inactive = no such curve, though single readings can be large; an effect the other way counts as inactive or inconclusive.

Results for CC(C)[C@H](NC(=O)[C@@H]1CSC2c3ccccc3C(=O)N21)C(=O)NCc1ccco1 (some centres not stated) ?
FBPA Giardia inh: inactive; LmPK inh: inactive; Shiga toxin inh: inactive; CHX counter: inactive; Tb PYK inh: inactive; Sm TGR block: 45µM

How did CC(C)Oc1ccc(CNC(=O)Nc2ccc3c(c2)N(C)C(=O)c2ccccc2S3)cc1 do in these assays?
Tb PYK inh: inactive; Sm TGR block: inactive

What do the screens show for `Oc1c(Br)c(Br)c(Br)c(Br)c1Br`?
Tb PYK inh: inactive; Sm TGR block: 3.5µM

What do the screens show for `CC(=C1C(=O)c2ccccc2C1=O)N1CCN(c2ccc(F)cc2)CC1`?
FBPA Giardia inh: inactive; LmPK inh: inactive; Shiga toxin inh: 33; CHX counter: 14; Tb PYK inh: inactive; Sm TGR block: inactive

Results for Cc1ccc(-c2nn(-c3ccccc3)cc2CO)o1 ?
FBPA Giardia inh: inactive; LmPK inh: inactive; Shiga toxin inh: 84.7; CHX counter: 33.6; Tb PYK inh: inactive; Sm TGR block: 44.7µM

How did Cc1cc(C(=O)OCn2nnc3ccccc3c2=O)c(C)n1-c1ccccc1 do in these assays?
FBPA Giardia inh: inactive; LmPK inh: inactive; Shiga toxin inh: 69; CHX counter: 62; Tb PYK inh: inactive; Sm TGR block: inactive

Results for O=C(NCc1ccco1)c1cccc2c1C(=O)c1ccc(N3CCC(N4CCCCC4)CC3)cc1S2(=O)=O ?
Tb PYK inh: inactive

How did CCOC(=O)CSc1nc(C)c2ccccc2n1 do in these assays?
FBPA Giardia inh: inactive; LmPK inh: inactive; Shiga toxin inh: inactive; CHX counter: 11; Tb PYK inh: inactive; Sm TGR block: inactive

What do the screens show for `C/C(N)=C(/C#N)C(=O)CSc1nnc(NC(C)C)s1`?
FBPA Giardia inh: inactive; LmPK inh: inactive; Shiga toxin inh: 58; CHX counter: 30; Tb PYK inh: inactive; Sm TGR block: inactive

Results for O=C(C1CCCN(C2CC(=O)N(c3ccc(F)cc3)C2=O)C1)N1CCCC1 (configuration not stated) ?
LmPK inh: inactive; Shiga toxin inh: inactive; CHX counter: inactive; Tb PYK inh: inactive; Sm TGR block: inconclusive

Results for CC(C)(C)OC(=O)N[C@@H](Cc1ccccc1)c1nnc(SCC(N)=O)o1 ?
FBPA Giardia inh: inactive; LmPK inh: inactive; Shiga toxin inh: inactive; CHX counter: inactive; Tb PYK inh: inactive; Sm TGR block: inactive

What do the screens show for `NS(=O)(=O)c1ccc(NC(=O)/C=C/c2ccccc2[N+](=O)[O-])cc1`?
FBPA Giardia inh: inactive; LmPK inh: inactive; Shiga toxin inh: inactive; CHX counter: inactive; Tb PYK inh: inactive; Sm TGR block: inactive

What do the screens show for `COc1ccc(C2CC(=O)c3c([nH]c(C(=O)OC4CCCCCC4)c3C)C2)cc1OC` (configuration not stated)?
Tb PYK inh: inactive; Sm TGR block: inactive

Results for CCCCn1c(N)c(N(Cc2ccccc2OC)C(=O)C(C)C)c(=O)[nH]c1=O ?
LmPK inh: inactive; Shiga toxin inh: inactive; CHX counter: inactive; Tb PYK inh: inactive; Sm TGR block: inactive

How did N#Cc1nc(-c2ccccc2)oc1N1CCCCC1 do in these assays?
FBPA Giardia inh: inactive; LmPK inh: inactive; Shiga toxin inh: inactive; CHX counter: inactive; Tb PYK inh: inactive; Sm TGR block: inactive

Results for O=C(O)c1ccc(S(=O)(=O)c2ccc([N+](=O)[O-])cc2[N+](=O)[O-])cc1 ?
FBPA Giardia inh: inactive; LmPK inh: inactive; Shiga toxin inh: inactive; CHX counter: inactive; Tb PYK inh: inactive; Sm TGR block: 0.1µM

How did C=CCNC1=C(Cl)C(=O)N(c2cccc(Cl)c2Cl)C1=O do in these assays?
FBPA Giardia inh: inactive; LmPK inh: inactive; Shiga toxin inh: inactive; CHX counter: inactive; Tb PYK inh: inactive; Sm TGR block: inactive

What do the screens show for `Nc1nn(-c2ccccc2)nc1C(=O)OCc1ccc(Cl)cc1`?
Tb PYK inh: inactive; Sm TGR block: inactive

Results for COc1ccc(NC(=O)c2cc(C)no2)cc1 ?
FBPA Giardia inh: inactive; LmPK inh: inactive; Shiga toxin inh: 72; CHX counter: 36; Tb PYK inh: inactive; Sm TGR block: inactive

Results for COc1ccc([C@@H]2[C@@H](O)[C@H](O)[C@@H](C)N2C)cc1OC ?
FBPA Giardia inh: inactive

What do the screens show for `C[C@H]1CN([C@@H](C)CO)C(=O)CCCn2nncc2CO[C@@H]1CN(C)C(=O)c1ccc2ccn(C)c2c1`?
Tb PYK inh: inactive
